Assay results: PubChem BioAssay
The source made the active and inactive calls. Unless noted, the rule behind the calls is not given here.

Legend:
[1] = tested on: Wnt5a (protein binding on small-molecule microarray); assay: Wnt5a binders on small-molecule microarray, primary screen, biophysical, 635/667 nm fluorescence (AID 1142); details: 635 nm fluorescence, higher = more signal;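 note: fluorescence read at 667 nm with signal to noise per printed feature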
[2] = cell viability in Huh7 cells, primary screen, cytotoxicity control for HCV replication inhibitor project, CellTiter-Glo luminescence, basal, 48 h (AID 1143); details: Huh7 HCV replicon, higher = more signal, called active from +8 up or from −8 down;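 note: Huh7 hepatoma cells carrying a hepatitis C replication reporter with no stimulus; test concentration not given here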
[3] = P. aeruginosa biofilm formation inhibitors, primary screen, PAO1 strain, BacTiter-Glo luminescence, LB-PBS (AID 1144); details: 12 h, higher = more signal
[4] = CREB reporter modulators without forskolin, primary screen, cell-based, PC12, CRE-LacZ reporter, unstimulated (AID 1145); details: no forskolin, luminescence, 4.5 h, higher = more signal, called active from +8 up or from −8 down
[5] = CREB reporter modulators under forskolin, primary screen, cell-based, PC12, CRE-LacZ reporter, forskolin-stimulated (AID 1146); details: luminescence, 4.5 h, higher = more signal, called active from +8 up or from −8 down;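 note: PC12 cells with 6xCRE LacZ reporter stimulated by forskolin 10 µM; beta-galactosidase reporter signal reflecting CREB driven transcription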
[6] = target: Streptavidin (Streptomyces avidinii) (UniProt P22629); assay: streptavidin binders on small-molecule microarray, primary screen, artefact control for SMM compound annotation, biophysical, 635/667 nm fluorescence (AID 1147); details: streptavidin binding, higher = more signal;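 note: signal reflects streptavidin binding to arrayed compounds as a control protein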
Streptavidin (Streptomyces avidinii), sequence (P22629 whole entry, looked up): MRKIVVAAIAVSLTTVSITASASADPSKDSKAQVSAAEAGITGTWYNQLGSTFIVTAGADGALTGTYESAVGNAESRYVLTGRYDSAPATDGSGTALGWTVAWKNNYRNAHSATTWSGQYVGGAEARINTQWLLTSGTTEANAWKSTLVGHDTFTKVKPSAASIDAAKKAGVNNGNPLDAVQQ

[7] = small-molecule binders of probe aInhba, primary screen, biochemical, small-molecule microarray, 635/667 nm fluorescence (AID 1148); details: higher = more signal;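 note: score merges 667nm spot fluorescence with signal-to-noise for antibody binding to printed compounds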
[8] = target: Torsin-1A (Homo sapiens) (UniProt O14656); assay: torsin A binders from cell lysate, primary screen, small-molecule microarray, wild-type, 635/667 nm (AID 1149); details: COS7 hTOR1A-WT lysate, 635 nm fluorescence, higher = more signal
Torsin-1A (Homo sapiens), sequence (O14656 whole entry, looked up): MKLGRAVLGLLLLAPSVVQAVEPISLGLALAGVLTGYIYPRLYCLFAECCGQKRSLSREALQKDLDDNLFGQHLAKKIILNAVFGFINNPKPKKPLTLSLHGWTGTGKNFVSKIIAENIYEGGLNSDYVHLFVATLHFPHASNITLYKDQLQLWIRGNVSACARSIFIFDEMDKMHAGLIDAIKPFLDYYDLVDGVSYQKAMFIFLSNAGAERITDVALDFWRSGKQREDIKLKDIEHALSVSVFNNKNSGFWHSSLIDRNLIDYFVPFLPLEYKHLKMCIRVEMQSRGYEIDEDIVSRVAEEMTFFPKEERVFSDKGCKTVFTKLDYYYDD

[9] = target: Torsin-1A (Homo sapiens) (UniProt O14656); assay: small-molecule binders of mutant TOR1A in lysate, primary screen, cell lysate, small-molecule microarray, COS7 lysate, 635/667 nm fluorescence (AID 1150); details: COS7 hTOR1A mutant lysate, 635 nm fluorescence, higher = more signal;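 note: score pools 667 nm emission and signal to noise measuring lysate protein binding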
[10] = tested on: Sonic hedgehog protein (Shh); assay: small-molecule binders of Shh protein, primary screen, biochemical, small-molecule microarray, 635/667 nm fluorescence (AID 1151); details: small-molecule microarray binding, 635 nm fluorescence; higher = more signal;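 note: Shh protein binding to compounds spotted on small-molecule microarray slides; score combines spot fluorescence intensity with signal-to-noise across triplicate slides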
[11] = E. coli DRC41 culture turbidity changes, primary screen, E. coli filamentation inducer project, strain DRC41, OD650, 48 h (AID 1152);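 note: E. coli MC1000 strain DRC41 lacking acrAB efflux pump and sulA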; details: E. coli DRC41 (acrAB sulA), higher = more signal, called active from +8 up or from −8 down
[12] = small-molecule binders of probe aLefty1, primary screen, biochemical, small-molecule microarray, 635/667 nm fluorescence (AID 1153); details: higher = more signal;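 note: score merges spot fluorescence with signal-to-noise ratio from the scanned slide images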
[13] = PSAC antagonists in infected red cells, primary screen, cell-based, P. falciparum Indochina, OD700, 1 h (AID 1154); details: P. falciparum Indochina infected RBC osmotic lysis, higher = more signal, called active from +8 up or from −8 down
[14] = PSAC antagonists in infected red cells, primary screen, cell-based, P. falciparum Indochina, OD700, 2 h (AID 1155);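 note: lysis reports solute entry through the parasite surface anion channel PSAC; channel blockers reduce lysis of infected cells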; details: P. falciparum Indochina infected erythrocytes, osmotic lysis OD700; higher = more signal, called active from +8 up or from −8 down
[15] = osmotic lysis modulators in infected erythrocytes, primary screen, PSAC antagonist project, cell-based, P. falciparum Indochina, OD700, 3 h (AID 1156); details: higher = more signal, called active from +8 up or from −8 down
[16] = PSAC antagonists in infected red cells, primary screen, cell-based, P. falciparum Indochina, OD700, 18 h (AID 1157); details: P. falciparum Indochina infected erythrocytes, osmotic lysis OD700, 18 h; higher = more signal, called active from +8 up or from −8 down
[17] = modulators of S6 phosphorylation in cells, primary screen, cell-based, A549, cytoblot, luminescence, serum-stimulated (AID 1158); details: A549 phospho-S6 cytoblot, 5 h, higher = more signal;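 note: serum-stimulated A549 lung adenocarcinoma cells; signal is phosphorylated S6 detected by cytoblot immunostaining with HRP secondary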
[18] = target: NADPH oxidase 2 (Homo sapiens) (UniProt P04839); assay: NOX2-dependent H2O2 signal modulators, primary screen, NOX inhibitor project, cell-based, HEK293-NOX2, PMA-stimulated, Amplex Red fluorescence (AID 1159); details: 45 min, higher = more signal, called active from +8 up or from −8 down; note: test concentration not given here
NADPH oxidase 2 (Homo sapiens), sequence (P04839 whole entry, looked up): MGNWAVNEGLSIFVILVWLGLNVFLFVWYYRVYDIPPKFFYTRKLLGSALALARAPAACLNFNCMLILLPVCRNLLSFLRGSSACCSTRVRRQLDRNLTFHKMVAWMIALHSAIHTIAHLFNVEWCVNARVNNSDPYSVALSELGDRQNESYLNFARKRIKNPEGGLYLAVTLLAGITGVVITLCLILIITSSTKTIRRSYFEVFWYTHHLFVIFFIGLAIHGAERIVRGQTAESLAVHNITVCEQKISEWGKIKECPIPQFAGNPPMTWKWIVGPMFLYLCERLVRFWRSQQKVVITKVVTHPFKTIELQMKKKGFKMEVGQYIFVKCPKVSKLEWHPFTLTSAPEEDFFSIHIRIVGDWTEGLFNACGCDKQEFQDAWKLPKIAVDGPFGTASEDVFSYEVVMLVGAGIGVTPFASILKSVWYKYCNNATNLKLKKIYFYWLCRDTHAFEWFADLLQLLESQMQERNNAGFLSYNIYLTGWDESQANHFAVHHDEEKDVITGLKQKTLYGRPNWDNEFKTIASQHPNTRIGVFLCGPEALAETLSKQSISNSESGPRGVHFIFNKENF

[19] = target: NADPH oxidase 4 (Homo sapiens) (UniProt Q9NPH5); assay: NOX4-dependent H2O2 signal modulators, primary screen, NOX inhibitor project, cell-based, HEK293-NOX4, tetracycline-induced, Amplex Red fluorescence (AID 1160); details: 45 min, higher = more signal, called active from +8 up or from −8 down
NADPH oxidase 4 (Homo sapiens), sequence (Q9NPH5 whole entry, looked up): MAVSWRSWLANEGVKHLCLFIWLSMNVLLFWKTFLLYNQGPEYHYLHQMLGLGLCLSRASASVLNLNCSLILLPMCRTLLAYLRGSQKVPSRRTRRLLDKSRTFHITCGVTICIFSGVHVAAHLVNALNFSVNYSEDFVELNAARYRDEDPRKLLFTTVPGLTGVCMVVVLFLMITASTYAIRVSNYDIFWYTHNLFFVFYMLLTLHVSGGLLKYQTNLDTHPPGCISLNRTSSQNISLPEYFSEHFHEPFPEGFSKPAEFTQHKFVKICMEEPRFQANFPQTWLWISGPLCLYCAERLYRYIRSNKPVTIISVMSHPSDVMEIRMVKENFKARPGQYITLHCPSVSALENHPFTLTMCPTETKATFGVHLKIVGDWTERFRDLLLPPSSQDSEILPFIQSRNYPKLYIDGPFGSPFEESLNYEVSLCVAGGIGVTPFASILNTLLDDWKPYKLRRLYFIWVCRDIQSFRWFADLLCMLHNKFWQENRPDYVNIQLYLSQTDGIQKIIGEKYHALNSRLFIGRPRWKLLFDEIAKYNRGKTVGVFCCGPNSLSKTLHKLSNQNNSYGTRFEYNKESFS

[20] = target: NADPH oxidase 5 (Homo sapiens) (UniProt Q96PH1); assay: NOX5-dependent H2O2 signal modulators, primary screen, NOX inhibitor project, cell-based, HEK293-NOX5, Amplex Red fluorescence (AID 1161); details: HEK293-NOX5, ionomycin, 45 min, higher = more signal
NADPH oxidase 5 (Homo sapiens), sequence (Q96PH1 whole entry, looked up): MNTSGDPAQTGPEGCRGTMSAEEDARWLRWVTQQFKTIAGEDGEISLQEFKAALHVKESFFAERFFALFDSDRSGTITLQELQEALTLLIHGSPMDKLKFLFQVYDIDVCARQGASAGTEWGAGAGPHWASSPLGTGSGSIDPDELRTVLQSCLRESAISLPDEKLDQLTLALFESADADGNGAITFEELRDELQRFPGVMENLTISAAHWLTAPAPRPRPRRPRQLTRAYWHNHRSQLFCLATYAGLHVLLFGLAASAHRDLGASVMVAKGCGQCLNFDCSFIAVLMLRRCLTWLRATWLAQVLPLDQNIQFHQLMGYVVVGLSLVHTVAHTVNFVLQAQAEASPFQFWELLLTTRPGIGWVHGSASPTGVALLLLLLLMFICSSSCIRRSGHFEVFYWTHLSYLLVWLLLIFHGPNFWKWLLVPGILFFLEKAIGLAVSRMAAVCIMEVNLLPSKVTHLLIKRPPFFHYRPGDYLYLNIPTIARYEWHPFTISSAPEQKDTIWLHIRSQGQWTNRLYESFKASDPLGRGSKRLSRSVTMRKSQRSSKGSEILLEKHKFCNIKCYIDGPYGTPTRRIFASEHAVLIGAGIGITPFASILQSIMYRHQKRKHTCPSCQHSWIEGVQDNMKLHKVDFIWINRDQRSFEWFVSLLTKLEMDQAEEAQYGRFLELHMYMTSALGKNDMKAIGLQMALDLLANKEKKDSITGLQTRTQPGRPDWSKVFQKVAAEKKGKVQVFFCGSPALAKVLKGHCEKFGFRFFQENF

Structure (SMILES) | composite z-score [1] | z-score [2] | z-score [3] | z-score [4] | z-score [5] | composite z-score [6] | composite z-score [7] | composite z-score [8] | composite z-score [9] | composite z-score [10] | z-score [11] | composite z-score [12] | z-score [13] | z-score [14] | z-score [15] | z-score [16] | z-score [17] | z-score [18] | z-score [19] | z-score [20]
COC(=O)[C@@]1(Cc2ccccc2)[C@H]2c3cc(C(=O)N4CCCC4)n(Cc4cccc5ccccc45)c3C[C@H]2CN1C(=O)c1ccccc1 | 1.67 | -2.97 (inactive) | 0.786 (inactive) | 1.73 (inactive) | 0.941 (inactive) | 2.82 | 1.52 | -0.0124 | 0.669 | -0.27 | -1.22 (inactive) | 1.71 | 6.74 (inactive) | 1.43 (inactive) | 1.27 (inactive) | 1.3 (inactive) | -0.503 | 0.586 (inactive) | -0.237 (inactive) | 1.05
O=C1NC(=O)C2C1C=CC(C(O)c1ccccc1)N2Nc1ccc(Cl)cc1Cl (stereo not given) | 0.656 | -2.84 (inactive) | -1.4 (inactive) | 0.429 (inactive) | -0.12 (inactive) | 2.01 | 0.225 | 1.01 | 1.4 | 1.68 | -1.87 (inactive) | 0.93 | 5.08 (inactive) | -0.32 (inactive) | -3.3 (inactive) | -1.8 (inactive) | 0.726 | -0.169 (inactive) | -4.94 (inactive) | -2.51
COc1ccc(CCNC(=O)[C@@]2(Sc3ccc(C)cc3)CC(=O)N(C3CCCCC3)[C@@H]2c2ccc(CO)cc2I)cc1 | 0.843 | -2.23 (inactive) | -0.382 (inactive) | -0.168 (inactive) | 1.19 (inactive) | 0.422 | 0.0391 | 0.333 | 0.789 | 0.855 | -0.0948 (inactive) | 0.0889 | 2.91 (inactive) | 0.547 (inactive) | -0.325 (inactive) | 0.252 (inactive) | -0.012 | 0.573 (inactive) | 0.672 (inactive) | 2.1
C=CCOC(=O)[C@H]1[C@@H]2C(=O)O[C@@H](c3ccccc3)[C@@H](c3ccccc3)N2[C@@H](c2ccc(OCCOC(=O)[C@@H]3C[C@@H]4C(=O)N[C@@H](CCCCN(C)C)C(=O)N4[C@@H]3c3ccc(O)cc3)cc2)[C@]12C(=O)Nc1ccc(I)cc12 | 0.451 | -0.135 (inactive) | -1.02 (inactive) | -0.935 (inactive) | 1.04 (inactive) | 0.218 | 0.0082 | 1.22 | 0.671 | 1.71 | -0.785 (inactive) | -0.15 | -0.117 (inactive) | 1.39 (inactive) | 5.33 (inactive) | 0.448 (inactive) | -0.724 | 1.41 (inactive) | 0.74 (inactive) | -0.496
C=CCN1C(=O)[C@]2(O[C@H](CCO)[C@@H]([Si](C)(C)c3ccc(OC)cc3)[C@@H]2C)c2cc(N3C(=O)c4cccc5cccc3c45)ccc21 | -0.0476 | -7.91 (inactive) | 0.00752 (inactive) | 23.5 (active) | -2.47 (inactive) | 0.487 | 0.0214 | 1.13 | 0.0015 | 1.84 | 0.568 (inactive) | 0.178 | 6.44 (inactive) | 4.41 (inactive) | 0.0626 (inactive) | 2.83 (inactive) | 1.03 | 0.924 (inactive) | 0.4 (inactive) | 0.0361
COc1cc2c(cc1OC)CN(C(=O)[C@H]1[C@@H]3C(=O)O[C@@H](c4ccccc4)[C@@H](c4ccccc4)N3[C@@H](c3ccc(O)cc3)[C@]13C(=O)Nc1ccc(C#CCNC(N)=O)cc13)CC2 | 0.438 | -0.431 (inactive) | -1.68 (inactive) | -1.01 (inactive) | -0.638 (inactive) | -0.283 | 0.0357 | 0.437 | 0.0805 | 0.74 | 0.595 (inactive) | 0.075 | 0.342 (inactive) | 0.137 (inactive) | -0.518 (inactive) | 0.335 (inactive) | 0.152 | 0.47 (inactive) | 0.732 (inactive) | 0.56
O=C1C[C@]2(c3ccc([N+](=O)[O-])cc3)C(=O)N(CCN3CCOCC3)c3cc(CO)ccc3[C@H]2N1C1CCCCC1 | -0.179 | -2.16 (inactive) | -0.02 (inactive) | -0.322 (inactive) | 0.254 (inactive) | -0.834 | -0.0021 | -0.489 | -0.517 | -0.132 | 0.918 (inactive) | -0.0108 | 1.23 (inactive) | -0.837 (inactive) | -0.584 (inactive) | -0.507 (inactive) | 1.51 | -0.791 (inactive) | -0.0781 (inactive) | 1.18
COc1ccc(C(=O)Nc2ccc(CN3C(=O)[C@@]4(O[C@@H](CCO)[C@H]([Si](C)(C)c5ccc(OC)cc5)[C@H]4C)c4ccccc43)cc2)cc1 | 0.146 | -8.02 (active) | 0.422 (inactive) | 3.11 (inactive) | -1.27 (inactive) | 0.225 | -0.201 | 1.05 | 0.471 | 1.96 | -1.11 (inactive) | 0.155 | 25.1 (active) | 13.2 (active) | 1.6 (inactive) | 1.75 (inactive) | -0.483 | -6.53 (inactive) | -2.48 (inactive) | -0.954
